In the supplement of paper PMC10681739 one finds TF binding intensity data, which are given here for five sequences.

Sequence of RUNX1 (Q01196 whole entry): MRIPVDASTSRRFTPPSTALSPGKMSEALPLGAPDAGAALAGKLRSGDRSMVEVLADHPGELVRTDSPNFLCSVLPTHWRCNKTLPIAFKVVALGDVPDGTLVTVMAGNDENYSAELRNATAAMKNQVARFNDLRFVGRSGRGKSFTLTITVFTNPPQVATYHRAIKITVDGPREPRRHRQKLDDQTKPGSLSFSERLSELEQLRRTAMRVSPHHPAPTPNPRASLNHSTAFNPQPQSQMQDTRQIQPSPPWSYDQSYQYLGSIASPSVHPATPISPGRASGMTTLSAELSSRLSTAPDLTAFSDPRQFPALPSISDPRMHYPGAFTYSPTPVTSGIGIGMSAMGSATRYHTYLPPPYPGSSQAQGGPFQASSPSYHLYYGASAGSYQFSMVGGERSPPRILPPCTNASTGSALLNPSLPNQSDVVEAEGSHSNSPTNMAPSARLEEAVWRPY

For this experiment, the target named is RUNX1 (UniProt Q01196). Kind of experiment: TF binding intensity (PBM fluorescence), negative control probe (arbitrary fluorescence units); higher = stronger binding. Here is the method:
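gcPBM negative-control 36-bp genomic probes lacking TF binding sites. Each was incubated with recombinant human ETS1 or RUNX1 alone and detected by antibody fluorescence. Values are medians over replicate spots (4 spots for the ETS1-RUNX1 arrays, 3 for the ETS1-ETS1 array). The probes sit in constant array flanks that are not printed.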
For “TGAAAAAGGGGAGGGCGGAAGTGACGAGCCGTAGCC (protein concentration 2 nM)”, the TF binding intensity is 891.
Consider “ACCCCATTTCAGTCATTTCCTGCTGCAACTAAGTCA (protein concentration 2 nM)”, for which the TF binding intensity turned out to be 1070.
The sequence “CCTTTGAAAGAAAAAAGGAAGTGTTTGGACGACAGC (protein concentration 2 nM)” yielded a TF binding intensity of 1150.
The result for “AAGTAAGCCCCGCCCCGGAACGGGCAGAAGTAGAGG (protein concentration 2 nM)” reads 1060.
As to “CGTCGCCCGGTCCCGGTTCCGGTCCGCGCTCCGGTC (protein concentration 2 nM)”, the TF binding intensity stood at 910.
